Compounds with a hit are over-represented: about 27% of the library has one in this group of screens.
CYP2C9 inhib: blockers of cytochrome P450 2C9 activity – biochemical, luminescence, ADME assay, primary screen; CYP2C9 Supersomes, luciferin-H conversion; actives 20% (n = 96,000); P11712; AID 777, 2007; inhibition, % at 5 µM;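 active means blocking of liver enzyme CYP2C9 beyond about 50% at 5 µM, limit read from the data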
Target sequence (P11712 whole entry, looked up): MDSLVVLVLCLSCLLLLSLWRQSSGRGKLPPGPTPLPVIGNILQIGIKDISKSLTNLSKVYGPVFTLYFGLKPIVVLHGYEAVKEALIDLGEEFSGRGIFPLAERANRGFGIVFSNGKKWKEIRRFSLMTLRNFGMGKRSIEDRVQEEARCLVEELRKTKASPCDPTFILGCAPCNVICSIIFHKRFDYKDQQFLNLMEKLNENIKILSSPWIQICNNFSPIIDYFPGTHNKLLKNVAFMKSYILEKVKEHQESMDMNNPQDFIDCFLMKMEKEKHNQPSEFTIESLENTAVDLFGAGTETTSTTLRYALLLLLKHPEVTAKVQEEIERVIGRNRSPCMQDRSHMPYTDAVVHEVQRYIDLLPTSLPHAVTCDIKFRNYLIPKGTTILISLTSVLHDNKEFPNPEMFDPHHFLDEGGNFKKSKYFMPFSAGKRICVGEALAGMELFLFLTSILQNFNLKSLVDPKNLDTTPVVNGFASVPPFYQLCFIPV
CYP2C19 inh: blockers of cytochrome P450 2C19 activity – biochemical, luminescence, ADME assay, primary screen; P33261; inhibition, % at 5 µM; CYP2C19 Supersomes, luciferin-H EGE luminescence, 30 min; actives 21% (n = 96,000); AID 778, 2007;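 active means CYP2C19 inhibition above a set limit at 5 µM in the primary screen, cut at about 50% in these data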
CYP2C9 act: human CYP2C9 activators, primary screen, biochemical, luminescence | activation factor at 5 µM | AID 1024, 2008 | actives 1.4% (n = 96,000) | Cytochrome P450 2C9 (Homo sapiens), P11712 | recombinant CYP2C9, luciferin-H conversion; active compounds read high; factor 1 = untreated enzyme, 0 = blocked;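 active means activation factor of 2 or more for CYP2C9 at a 5 µM dose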
CYP2C19 activ: human CYP2C19 activators, primary screen, biochemical, luminescence | Cytochrome P450 2C19 (Homo sapiens), P33261 | recombinant CYP2C19, luciferin-H EGE luminescence; active compounds read high; 0 = fully inhibited enzyme, 1 = untreated enzyme | activation factor at 5 µM | 96,000 tested, under 10 active;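 active means activation factor of at least 2 at 5 µM in the primary screen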
Cav3 T inh: Cav3.2 calcium influx blockers – cell-based, Fluo-4 calcium fluorescence, FDSS, MLSMR library, primary screen; Voltage-dependent T-type calcium channel subunit alpha-1H (Homo sapiens), O95180; Cav3.2-expressing cells; active compounds read low; B-score at 10 µM; actives 4% (n = 100,000); AID 449739, 2010;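 active means single-dose well whose peak fluorescence ratio is a statistical outlier from its plate by either plate-standardised score or position-corrected B-score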
Of the large screens only hits and unclear results are named; the others gave an inactive call.

C=CCN(C(=O)CNC(=O)c1ccco1)C(C(=O)NC1CCCCC1)c1ccccc1F (stereo not drawn)	none
Cc1nc2ccccc2c(=O)n1/N=C/c1cn(-c2ccccc2)nc1-c1cccs1	CYP2C9 inhib 98.1, CYP2C19 inh 80.0, Cav3 T inh -4
C=CCn1c(C)cc(C(=O)CSc2nc3ccccc3o2)c1C	CYP2C19 inh 64
COc1ccc(-c2cc(-c3c(O)c(OC)c4occc4c3OC)[nH]n2)cc1	CYP2C9 inhib 89.8, CYP2C19 inh 70.1
Cc1cc(C)n(C(=O)c2ccc(Cn3nc(C)c(Br)c3C)o2)n1	none (no result: CYP2C9 inhib, CYP2C19 inh, CYP2C9 act, CYP2C19 activ)
CC(=O)NCCc1nc2ccccc2n1Cc1ccc(C)cc1	CYP2C19 inh 69
CC(=O)OC(c1nc2ccccc2c(=O)n1C1CC2(OC1=O)c1ccccc1N1C(=O)C(C)(C)N(O)C12)C(C)C (stereo not drawn)	none (no result: CYP2C9 inhib, CYP2C19 inh, CYP2C9 act, CYP2C19 activ)
Cc1cc(-c2nc3c4c5c(sc4[nH]c(=O)n3n2)CCC5)c(C)o1	CYP2C9 inhib 51
Cc1ccc(C(=O)N2CCSCC2)cc1	none
O=C(CN1CCN(c2ccc(F)cc2)CC1)Nc1ccc(F)c(F)c1	none (no result: Cav3 T inh)
CSc1nc(-c2ccco2)nn1S(=O)(=O)c1ccccc1	CYP2C19 inh 83, CYP2C9 act 2.1
CCOC(=O)N1CCN(C(c2ccc(F)cc2)c2sc3nc(C)nn3c2O)CC1 (stereo not drawn)	none
N#CCCNc1ccc(OCCC#N)cc1	none
Cc1cc(-c2ccccc2)nn1-c1nc2c(c(=O)[nH]c(=O)n2C)n1C	none (no result: Cav3 T inh)
CCN(CC)C(=O)C(=O)N/N=C/c1ccc(Br)cc1	none
CCn1c(CNC(=O)COc2ccc(C(C)C)cc2)nnc1SCC(=O)Nc1ccccc1	Cav3 T inh -4
O=C(c1ccc(F)cc1)C1CCN(C(=O)NCc2ccccc2)CC1	none
O=c1c2ccccc2nc(-c2ccc(Br)cc2)n1Cc1ccccc1	CYP2C9 inhib 83
O=C(OCC(=O)N1CCCC1)c1ccccc1OCc1ccccc1	none
CCOc1ccc2nc(SCC(=O)NC(=O)NCc3ccco3)[nH]c2c1	none
COc1ccc(-n2c(C)c(C(C)=O)c(C(C)=O)c2C)cc1	none
COC(=O)C1=C(C)NC2=C(C(=O)C(C(=O)OC)C(c3ccc(OC)cc3)C2)C1c1ccccn1 (stereo not drawn)	none
Cn1c(Cc2c[nH]c3ccccc23)n[nH]c1=S	CYP2C19 inh 67
Cc1sc2ncnc(SCC(=O)NC(=O)NCc3ccco3)c2c1C	none
Cc1cccc(N2CCN(C(=O)CCn3c(=S)[nH]c4cc5c(cc4c3=O)OCO5)CC2C)c1 (stereo not drawn)	CYP2C9 inhib 53, Cav3 T inh -4
CCCCn1c(SCC(=O)Nc2cccc(OC)c2)nc2ccc(N3CCOCC3)cc2c1=O	CYP2C9 inhib 96, CYP2C19 inh 83
O=C(NCc1ccco1)c1cc(S(=O)(=O)N2CCCc3ccccc32)ccc1Cl	CYP2C19 inh 81
CC1=NCCN1S(=O)(=O)c1cc(Cl)ccc1Cl	CYP2C19 inh 51, CYP2C9 act 2.8
Cc1ccc(SCc2noc(C(=O)NC(C)C)c2C(=O)O)cc1C	CYP2C9 inhib 80
N#Cc1nc(COc2ccc(Br)cc2)oc1N1CCN(Cc2ccccc2)CC1	CYP2C9 inhib 56, Cav3 T inh -7.8
Clc1ccc(-c2noc(CSc3nnc(Cc4cccs4)n3-c3ccccc3)n2)cc1	Cav3 T inh -5.67
Cn1ncc(N=Cc2ccccc2)c1C(=O)Nc1cccc(Cl)c1	CYP2C9 inhib 55.7
CC1(C)N=C(c2cccs2)C(C)(C)N1O	none
O=C1C(C23CC4CC(CC(C4)C2)C3)C(=O)N(c2ccccc2)N1c1ccccc1	none (no result: CYP2C9 inhib, CYP2C19 inh, CYP2C9 act, CYP2C19 activ)
CC(C)OC(=O)Cn1c(=O)oc2ccccc21	none
CCOC(=O)c1sc(Nc2ccc(C)cc2C)nc1C	CYP2C9 inhib 88.4
Cc1cc(Cl)c(S(=O)(=O)N2CCCCCC2)cc1OCC(N)=O	none
COc1ccc(/C=N/NC(=O)c2cc(-c3ccc(C)cc3C)nc3ccccc23)cc1COC(C)=O	CYP2C9 inhib 74.4 (no result: Cav3 T inh)
COCCCN(C(=O)Nc1ccccc1)C(C)c1ccncc1 (stereo not drawn)	CYP2C9 inhib 60, CYP2C19 inh 77
CCSc1nnc(NC(=O)CCc2ccccc2)s1	none
COc1ccccc1N1CCN(C(=O)c2cc3c(=O)n(C)c4ccccc4c3n2C)CC1	CYP2C9 inhib 60.6, CYP2C19 inh 88.9
Cc1cc2nc(CCN3CCOCC3)n(S(=O)(=O)c3ccc(C(C)(C)C)cc3)c2cc1C	none (no result: CYP2C9 inhib, CYP2C19 inh, CYP2C9 act, CYP2C19 activ)
C=CCc1cccc2cc(C(=O)O)c(=O)oc12	none
CCCC(=O)Nc1cc(Cl)ccc1N1CCN(C(=O)CC)CC1	CYP2C9 inhib 85, CYP2C19 inh 86
c1cncc(-c2nc3ccccn3c2Nc2ccc3c(c2)OCCO3)c1	none (no result: Cav3 T inh)
O=C(c1cc2nc(-c3ccco3)cc(C(F)(F)F)n2n1)N1CCN(c2ccccc2)CC1	CYP2C9 inhib 72, CYP2C19 inh 63
COc1ccc(CCC(=O)NCCc2cn3c(C)csc3n2)cc1	CYP2C19 inh 53
Nc1c(C(=O)C2CC2)sc2nc(-c3ccccc3)cc(C(F)(F)F)c12	Cav3 T inh -6.19 (no result: CYP2C9 inhib, CYP2C19 inh, CYP2C9 act, CYP2C19 activ)
Cc1cc(S(=O)(=O)N2CCCC2)ccc1OCC(=O)NCc1ccco1	CYP2C9 inhib 50
CCCCOc1ccccc1C(=O)NCCCCCC(=O)O	none
CCOC(=O)C1CCN(S(=O)(=O)c2ccc3[nH]c(=O)oc3c2)CC1	CYP2C19 inh 56 (no result: Cav3 T inh)
Cc1ccc(NCC(=O)N/N=C/c2cc3ccccc3nc2Cl)cc1	CYP2C9 inhib 53.7 (no result: Cav3 T inh)
CN1C(=O)/C(=C/c2cn(CC(=O)N3CCCCC3)c3ccccc23)c2ccccc21	CYP2C9 inhib 98.0, CYP2C19 inh 75.1
O=C(OCc1ccccc1)C1CCCN1C(=O)c1cccs1 (stereo not drawn)	CYP2C19 inh 72
O=C(C1=C(O)C(=O)N(Cc2ccco2)C1c1ccccc1)c1cccs1 (stereo not drawn)	none
O=C(CC1(O)C(=O)Nc2ccc(Br)cc21)c1ccc2c(c1)OCO2 (stereo not drawn)	CYP2C9 inhib 75, CYP2C19 inh 76
COc1cccc(/C=N/n2c(N)nc3ccccc32)c1OC	none
O=C(CCSc1nc(-c2ccco2)cc(C(F)(F)F)n1)NCc1cccs1	none (no result: CYP2C9 inhib, CYP2C19 inh, CYP2C9 act, CYP2C19 activ)
COc1ccc(-n2nnnc2SCC(=O)N2C(C)CCCC2C)c(OC)c1 (stereo not drawn)	CYP2C19 inh 75
COc1ccc(COc2cc(-c3cccc(OC)c3)nc3ccc(N)cc23)cc1	none (no result: CYP2C9 inhib, CYP2C19 inh, CYP2C9 act, CYP2C19 activ)
COc1ccc2[nH]c(=O)c(CN(Cc3cccs3)Cc3nnnn3C(C)(C)C)cc2c1	CYP2C9 inhib 87.8, CYP2C19 inh 90.8
CCCCc1[nH]c(=O)c(C#N)c2c1CSC(C)(C)C2	CYP2C19 inh 63.4
Cc1nc(NC(=O)c2ccccc2)sc1-c1csc(Nc2ccc(Cl)cc2Cl)n1	CYP2C19 inh 65.0
Cn1c(CC(=O)Nc2ccccc2)nnc1SCCOc1ccccc1	none (no result: Cav3 T inh)
CC(=O)Nc1ccc(S(=O)(=O)n2nc(C)cc2C)cc1	none
